Source: PubChem BioAssay (EPA / NIEHS)
Where “and” joins values, the source holds several entries; their conditions need not be identical. Equal entries are not always repeated. Inconclusive results are not listed. Calls of active or inactive are those of the source. Rule for the calls: active = hit-call score of the fitted dose curve at least 0.9, where 1 is the maximum; inconclusive = response in the unintended direction; inactive = score below 0.9.

tested on: rat Monoamine Oxidase, MAO-A, Peripheral (MAOAP), gene 29253; test: NVS_ENZ_rMAOAP: NovaScreen (NVS) Enzymatic Assay for rat Monoamine Oxidase, MAO-A, Peripheral (MAOAP) (AID 2283237)
How it was run: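 Scintillation counting tracked MAO-A activity in a cell-free rat liver mitochondrial membrane prep, read 1.17 hours after compound addition. Single-point duplicate testing at 25 uM preceded concentration-response follow-up; activity was fitted relative to DMSO.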

SMILES | outcome
O=C(O)CC(O)C(=O)O (centres undefined) | inactive
CCCCCCCC=O | inactive
O=C(N[C@@H](c1ccccc1)[C@@H]1CCCCN1)c1cccc(C(F)(F)F)c1Cl | inactive

tested on: rat Monoamine Oxidase, MAO-A, Central (MAOAC), gene 29253; test: NVS_ENZ_rMAOAC: NovaScreen (NVS) Enzymatic Assay for rat Monoamine Oxidase, MAO-A, Central (MAOAC) (AID 2283243);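 note: potency refers to inhibition seen as signal drop below DMSO baseline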
How it was run: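 Lysate-based radiometric enzyme assay using rat brain tissue; 1.5 h treatment; 25 uM single-point duplicate screen, concentration-response follow-up; loss of signal versus DMSO.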

SMILES | AC50
CCCCc1oc2ccccc2c1C(=O)c1cc(I)c(OCCN(CC)CC)c(I)c1 | 18.9 µM (active)
CCOC(=O)CC(CC(=O)OCC)(OC(C)=O)C(=O)OCC | 25 µM (active)
O=C(O)c1cccc(C[C@@H]2COc3ccc(OCc4nc5cc(F)ccc5s4)cc3[C@@H]2O)c1 | 21 µM (active)
Nc1cccc2c(N)cccc12 | 25 µM (active)

target: Voltage-dependent N-type calcium channel subunit alpha-1B (Rattus norvegicus) (UniProt Q02294); test: NVS_IC_rCaChN: NovaScreen (NVS) Ion Channel Assay for rat Calcium Channel, Type N (CaChN) (AID 2283317)

SMILES | outcome
COC(=O)CCCCC(=O)OC | inactive
CC(C)(C)c1csc(-c2cc3cc(OCc4ccccc4CC(=O)O)ccc3o2)n1 | inactive
CC(C)c1cccc(C(C)C)c1 | inactive
Cc1oc(-c2ccccc2)nc1CCOc1cccc2c1ccn2CCC(=O)O | inactive

target: Norway rat Vesicular Monoamine Transporter (VMAT2), neurotransmitter transporter, Slc18a2 (gene 25549) (UniProt Q01827); test: NVS_TR_rVMAT2: NovaScreen (NVS) Transporter Assay for Norway rat Vesicular Monoamine Transporter (VMAT2), neurotransmitter transporter (AID 2283376);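 note: actives lower the bound radioligand signal below the DMSO level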
How it was run: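 Using rat forebrain membranes, specific radioligand binding to VMAT2 was measured by filtration and scintillation counting after 1 hour. Chemicals screened at 25 uM in duplicate, actives retested in concentration series, DMSO baseline.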

Norway rat Vesicular Monoamine Transporter (VMAT2), neurotransmitter transporter, Slc18a2 (gene 25549), sequence (Q01827 whole entry, looked up): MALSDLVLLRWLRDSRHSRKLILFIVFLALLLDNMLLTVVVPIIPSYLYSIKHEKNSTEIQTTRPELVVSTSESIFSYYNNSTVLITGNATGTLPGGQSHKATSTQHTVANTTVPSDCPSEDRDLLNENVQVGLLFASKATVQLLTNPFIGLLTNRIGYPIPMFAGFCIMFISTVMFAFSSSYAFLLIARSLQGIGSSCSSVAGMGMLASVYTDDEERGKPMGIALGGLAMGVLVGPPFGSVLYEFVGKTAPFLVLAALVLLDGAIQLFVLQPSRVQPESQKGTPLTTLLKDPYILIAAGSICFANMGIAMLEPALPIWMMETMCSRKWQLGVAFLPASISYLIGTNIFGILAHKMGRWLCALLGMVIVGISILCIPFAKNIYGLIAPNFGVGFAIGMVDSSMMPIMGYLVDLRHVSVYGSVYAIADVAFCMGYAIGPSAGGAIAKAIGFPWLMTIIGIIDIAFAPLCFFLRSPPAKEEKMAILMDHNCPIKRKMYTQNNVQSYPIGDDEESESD

SMILES | AC50 | outcome
CC/C(=C(/CC)c1ccc(O)cc1)c1ccc(O)cc1 | 12 µM (active) and 14.7 µM (active) and 20.5 µM (active) | –
Clc1nc(Cl)c(Cl)c(Cl)c1Cl | – | inactive
O=C(O)c1cccc(C[C@@H]2COc3ccc(OCc4nc5cc(F)ccc5s4)cc3[C@@H]2O)c1 | – | inactive
